Test results published in PubChem BioAssay (EPA / NIEHS).
Results filed as inconclusive are left out. The source made the active and inactive calls. How the source made its calls, unless noted: active means hit-call score of the fitted dose curve at least 0.9, where 1 is the maximum; inconclusive means response in the unintended direction; inactive means score below 0.9.

Legend:
[1] = molecular target: Retinoic acid receptor RXR-alpha (Homo sapiens) (UniProt P19793); experiment: OT_NURR1_NURR1RXRa_0480: Odyssey Thera (OT) 8-hour HEK293T Protein Complementation Assay for Nurr1/retinoid X receptor (RXR) (AID 2283385)
In short: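 Read-out: fluorescence from protein-fragment complementation between Nurr1 and RXRα in human HEK293T cells, 8 h after dosing. DMSO served as negative control; increased signal counted as activity.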

[2] = molecular target: Retinoic acid receptor RXR-alpha (Homo sapiens) (UniProt P19793); experiment: OT_NURR1_NURR1RXRa_1440: Odyssey Thera (OT) 24-hour HEK293T Protein Complementation Assay for Nurr1/retinoid X receptor (RXR) (AID 2283386)
In short: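 Fluorescence PCA read-out; HEK293T; 24 h post-dose; bait/prey fused to reporter fragments; gain-of-signal fit vs DMSO negative control.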

[3] = molecular target: Peroxisome proliferator-activated receptor gamma (Homo sapiens) (UniProt P37231); experiment: OT_PPARg_PPARgSRC1_0480: Odyssey Thera (OT) 8-hour Protein-Complementation Assay for Peroxisome Proliferator-activated Receptor Gamma / SRC-1 Co-activator (AID 2283387)
In short: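 Split-YFP (IFP1/IFP2) PPARg/SRC-1 reporter, HEK293T, 37 °C, 5% CO2; 8 h compound; formaldehyde fix + Draq5; high-content imaging, N/C ratio, ≥350 cells/image, positive direction vs DMSO.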

[4] = molecular target: Bile acid receptor (Homo sapiens) (UniProt Q96RI1); experiment: OT_FXR_FXRSRC1_0480: Odyssey Thera (OT) 8-hour HEK293T Protein-Complementation Assay for Farnesoid X receptor/SRC-1 Co-activator (AID 2283383)
In short: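 Fluorescence intensity read-out, 8 h post-dose, HEK293T protein-fragment complementation; FXR bait and SRC-1 prey each linked to reporter fragments. Activity scored as signal increase over DMSO negative control.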

[5] = molecular target: Peroxisome proliferator-activated receptor gamma (Homo sapiens) (UniProt P37231); experiment: OT_PPARg_PPARgSRC1_1440: Odyssey Thera (OT) 24-hour Protein-Complementation Assay for Peroxisome Proliferator-activated Receptor Gamma/ SRC-1 Co-activator (AID 2283388)
In short: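 HEK293T cells transiently transfected with PPARg and SRC-1 fused via (Gly4Ser)2 linker to split Venus YFP fragments (IFP1/IFP2) were dosed 24 h; fixed, Draq5-stained, imaged at 488/635 nm; nuclear/cytoplasmic fluorescence ratio scored versus DMSO baseline, gain-of-signal.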

[6] = molecular target: Estrogen receptor (Homo sapiens) (UniProt P03372); experiment: OT_ERa_GFPERaERE_0480: Odyssey Thera (OT) 8-hour HeLa Transcription Induction Assay for Estrogen Receptor (AID 2283381; active means hit-call score of the fitted dose curve at least 0.9, where 1 is the maximum; inactive means score below 0.9)
In short: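 GFP-ERE reporter, HeLa, 8 h exposure. Readout: fluorescence microscopy, high-content image analysis. Fit direction positive vs DMSO negative control.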

[7] = molecular target: Estrogen receptor (Homo sapiens) (UniProt P03372); experiment: OT_ERa_GFPERaERE_0120: Odyssey Thera (OT) 2-hour HeLa Transcription Induction Assay for Estrogen Receptor (AID 2283382)
In short: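 Fluorescence microscopy read-out: inducible fluorescent protein reporter in HeLa cells, imaged 2 h post-dose. Signal increase over DMSO negative control fitted as single primary endpoint via high content image analysis.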

[8] = CEETOX_H295R_OHPREG: CeeTox H295R High-throughput Steroidogenesis Assay for OH-Pregnenolone (OHPREG) (AID 2283434; active means hit-call score of the fitted dose curve at least 0.9, where 1 is the maximum; inactive means score below 0.9); details: actives raise or lower the signal
In short: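 Readout: HPLC-MS/MS of 17alpha-hydroxypregnenolone in medium after 48 h chemical exposure of H295R cells pretreated with forskolin. Values fitted bidirectionally relative to DMSO; chemicals reducing viability to 20–70% were retested after 10-fold dilution.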

[9] = molecular target: Estrogen receptor beta (Homo sapiens) (UniProt Q92731); experiment: OT_ER_ERbERb_1440: Odyssey Thera (OT) 24-hour HEK293T Protein-Complementation Assay for Estrogen Receptor-beta/-beta Homodimer (AID 2283380);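 further: fluorescence gain from ER beta LBD homodimer complementation read by laser scanning cytometry; scored as signal increase over DMSO baseline for both agonists and antagonists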
In short: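 HEK293T cells stably expressing human ER-beta LBD (aa 310-547) PCA homodimer pair, dosed 24 h; formaldehyde-fixed, Draq5-stained. Readout: increase in nuclear (agonist) or nuclear plus cytoplasmic (antagonist) fluorescence intensity versus DMSO, gain-of-signal fitting.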

Measured: outcome

Chain of Peroxisome proliferator-activated receptor gamma (Homo sapiens) (P37231 whole entry, looked up, the tested form may be a part): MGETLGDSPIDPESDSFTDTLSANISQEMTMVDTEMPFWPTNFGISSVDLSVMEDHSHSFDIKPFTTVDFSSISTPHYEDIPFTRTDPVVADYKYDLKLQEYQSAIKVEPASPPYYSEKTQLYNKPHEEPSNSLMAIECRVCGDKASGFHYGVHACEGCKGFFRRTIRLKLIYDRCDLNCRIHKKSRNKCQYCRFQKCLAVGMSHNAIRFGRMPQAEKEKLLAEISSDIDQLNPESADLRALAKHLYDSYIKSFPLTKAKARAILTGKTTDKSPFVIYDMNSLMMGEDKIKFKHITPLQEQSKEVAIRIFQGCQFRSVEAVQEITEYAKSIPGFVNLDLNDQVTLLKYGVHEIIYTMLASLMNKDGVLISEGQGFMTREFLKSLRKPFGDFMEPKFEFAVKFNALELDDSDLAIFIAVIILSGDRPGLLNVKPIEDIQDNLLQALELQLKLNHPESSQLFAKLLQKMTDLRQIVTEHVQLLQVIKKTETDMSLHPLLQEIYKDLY
Chain of Bile acid receptor (Homo sapiens) (Q96RI1 whole entry, looked up, the tested form may be a part): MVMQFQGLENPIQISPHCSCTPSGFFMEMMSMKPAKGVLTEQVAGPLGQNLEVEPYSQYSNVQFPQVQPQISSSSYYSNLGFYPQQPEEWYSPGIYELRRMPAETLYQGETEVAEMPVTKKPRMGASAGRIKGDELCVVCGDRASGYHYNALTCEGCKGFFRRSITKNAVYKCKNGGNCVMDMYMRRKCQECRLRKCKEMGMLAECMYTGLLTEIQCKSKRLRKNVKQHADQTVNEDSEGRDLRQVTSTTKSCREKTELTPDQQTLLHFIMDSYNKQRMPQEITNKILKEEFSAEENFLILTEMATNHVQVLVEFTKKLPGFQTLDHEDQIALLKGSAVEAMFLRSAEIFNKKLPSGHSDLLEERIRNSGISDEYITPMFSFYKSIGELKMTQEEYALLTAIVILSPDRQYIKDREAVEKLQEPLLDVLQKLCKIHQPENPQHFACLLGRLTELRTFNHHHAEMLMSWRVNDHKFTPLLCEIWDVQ
Chain of Estrogen receptor (Homo sapiens) (P03372 whole entry, looked up): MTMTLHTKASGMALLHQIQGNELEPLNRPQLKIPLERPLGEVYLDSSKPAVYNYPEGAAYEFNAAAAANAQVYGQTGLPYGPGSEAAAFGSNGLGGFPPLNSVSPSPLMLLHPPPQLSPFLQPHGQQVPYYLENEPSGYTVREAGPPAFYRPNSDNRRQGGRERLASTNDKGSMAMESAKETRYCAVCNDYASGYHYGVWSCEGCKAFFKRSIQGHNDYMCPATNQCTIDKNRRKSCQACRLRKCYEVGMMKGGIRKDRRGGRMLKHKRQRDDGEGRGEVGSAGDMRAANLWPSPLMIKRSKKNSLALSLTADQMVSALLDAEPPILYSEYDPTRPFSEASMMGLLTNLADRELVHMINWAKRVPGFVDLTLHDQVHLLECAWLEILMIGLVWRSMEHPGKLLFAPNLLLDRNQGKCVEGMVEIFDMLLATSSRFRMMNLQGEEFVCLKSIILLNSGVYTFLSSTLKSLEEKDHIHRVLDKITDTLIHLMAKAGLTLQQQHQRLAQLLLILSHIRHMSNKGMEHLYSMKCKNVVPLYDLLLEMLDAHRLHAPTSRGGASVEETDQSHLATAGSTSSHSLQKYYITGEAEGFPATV
Chain of Retinoic acid receptor RXR-alpha (Homo sapiens) (P19793 whole entry, looked up, the tested form may be a part): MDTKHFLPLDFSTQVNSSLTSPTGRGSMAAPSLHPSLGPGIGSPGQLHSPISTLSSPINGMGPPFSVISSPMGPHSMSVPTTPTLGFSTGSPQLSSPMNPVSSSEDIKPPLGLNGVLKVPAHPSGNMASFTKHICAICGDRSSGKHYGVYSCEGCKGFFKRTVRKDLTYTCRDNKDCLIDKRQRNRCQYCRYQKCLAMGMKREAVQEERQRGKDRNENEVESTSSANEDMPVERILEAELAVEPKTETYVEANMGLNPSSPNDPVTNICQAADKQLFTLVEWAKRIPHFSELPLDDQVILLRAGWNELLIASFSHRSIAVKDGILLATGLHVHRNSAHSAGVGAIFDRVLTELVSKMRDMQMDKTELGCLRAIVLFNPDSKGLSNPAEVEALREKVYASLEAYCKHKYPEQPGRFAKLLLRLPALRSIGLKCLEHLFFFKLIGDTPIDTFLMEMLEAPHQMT
Chain of Estrogen receptor beta (Homo sapiens) (Q92731 whole entry, looked up, the tested form may be a part): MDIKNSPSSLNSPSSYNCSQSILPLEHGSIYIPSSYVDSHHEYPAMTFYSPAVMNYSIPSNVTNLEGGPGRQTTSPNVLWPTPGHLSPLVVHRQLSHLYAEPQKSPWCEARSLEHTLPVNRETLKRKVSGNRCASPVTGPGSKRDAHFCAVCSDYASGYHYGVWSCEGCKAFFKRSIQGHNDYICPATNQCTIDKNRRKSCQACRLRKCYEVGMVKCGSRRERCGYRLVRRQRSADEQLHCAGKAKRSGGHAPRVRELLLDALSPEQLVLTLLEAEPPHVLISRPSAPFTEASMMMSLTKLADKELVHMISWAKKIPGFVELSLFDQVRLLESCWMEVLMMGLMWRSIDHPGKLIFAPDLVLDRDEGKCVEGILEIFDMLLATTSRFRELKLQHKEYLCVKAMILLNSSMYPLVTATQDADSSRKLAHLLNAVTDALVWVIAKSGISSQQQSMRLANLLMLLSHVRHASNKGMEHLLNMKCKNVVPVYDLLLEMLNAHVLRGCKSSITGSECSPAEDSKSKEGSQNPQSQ

CCOc1ccc(N=Nc2ccc(C=Cc3ccc(N=Nc4ccc(OCC)cc4)cc3S(=O)(=O)O)c(S(=O)(=O)O)c2)cc1
inactive: [1] | [2] | [3]

C=C1C[C@]23C[C@@]1(O)CC[C@H]2[C@@]12C=C[C@H](O)[C@@](C)(C(=O)O1)[C@H]2[C@@H]3C(=O)O
inactive: [4] | [2] | [3] | [5]

CS(C)=O
inactive: [1] | [2] | [3] | [5]

CS(=O)(=O)OCCCCOS(C)(=O)=O
not listed: [4] | [8] | [9]
inactive: all other assays above

O=C(O)c1ccc(O)cc1
inactive: [2] | [3]

O=c1c(O)c(-c2ccc(O)cc2)oc2cc(O)cc(O)c12
inactive: [4] | [1] | [2]

CC(C)(C)CC(C)(C)c1ccc(OCCOCC[N+](C)(C)Cc2ccccc2)cc1
inactive: [8]

CCCOCCO
inactive: [2] | [3] | [5]

CC(C)CC(C)CC(O)CC(C)C (stereo not given)
inactive: [4] | [2] | [3] | [5]

COCCOCCOCCO
inactive: [1] | [2]

CCCC(C)=O
inactive: [4] | [1] | [2] | [3] | [5]

CC1(C)C(=O)N(Cl)C(=O)N1Br
inactive: [3]

OCC(O)c1ccccc1 (stereo not given)
inactive: [6] | [7] | [1] | [2]

OCCc1ccccc1
inactive: [2] | [3] | [5]

CC(CN=Cc1ccccc1O)N=Cc1ccccc1O (stereo not given)
inactive: [9] | [3] | [5] | [8]

CC(C)CCOC(=O)c1ccccc1
inactive: [4] | [2] | [3]

O=C1OC[C@H](Cc2cccc(O)c2)[C@H]1Cc1cccc(O)c1
inactive: [1] | [3] | [5]
